Where “and” joins values, the source holds several entries; their conditions need not be identical. Equal entries are not always repeated. Inconclusive results are not listed. Where a call stands in place of a potency, no number is given. Calls of active or inactive are those of the source. Unless noted, the call rests on the fitted dose curve.
Assays:
[1] = NS1 protein of Zika virus - qHTS assay to identify small molecule inhibitors in human HEK 293 cells (AID 1347053; active means well fitted inhibition curve with a large enough effect; further: nearly all actives have a fitted effect of over 55% in size)
How it was run: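 TR-FRET signal from two anti-ZIKV NS1 antibodies quantified NS1 in HEK 293 cells 24 h after MR766 infection at MOI = 0.5; compounds were added 1 h before virus. Uninfected cells and infected cells defined the NS1 normalization range.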

[2] = qHTS for Inhibitors of the Functional Ribonucleoprotein Complex (vRNP) of Lassa (LASV) Arenavirus: LASV Primary Screen - GLuc reporter signal (AID 1347082; calls by dose curve; tested in HEK293 reporter line; further: nearly all actives have a fitted effect of over 60% in size)
[3] = qHTS for Inhibitors of the Functional Ribonucleoprotein Complex (vRNP) of Lymphocytic Choriomeningitis Arenaviruses (LCMV): Viability assay - alamar blue signal for LCMV Primary Screen (AID 1347085; calls by dose curve; tested in HEK293 reporter line; further: nearly all actives have a fitted effect of over 80% in size)
[4] = molecular target: Nucleoprotein (Lymphocytic choriomeningitis virus (strain Armstrong)) (UniProt P09992); experiment: qHTS for Inhibitors of the Functional Ribonucleoprotein Complex (vRNP) of Lymphocytic Choriomeningitis Arenaviruses (LCMV): LCMV Primary Screen - GLuc reporter signal (AID 1347086); further: nearly all actives have a fitted effect of over 70% in size
Sequence of Nucleoprotein (Lymphocytic choriomeningitis virus (strain Armstrong)) (P09992 whole entry, looked up): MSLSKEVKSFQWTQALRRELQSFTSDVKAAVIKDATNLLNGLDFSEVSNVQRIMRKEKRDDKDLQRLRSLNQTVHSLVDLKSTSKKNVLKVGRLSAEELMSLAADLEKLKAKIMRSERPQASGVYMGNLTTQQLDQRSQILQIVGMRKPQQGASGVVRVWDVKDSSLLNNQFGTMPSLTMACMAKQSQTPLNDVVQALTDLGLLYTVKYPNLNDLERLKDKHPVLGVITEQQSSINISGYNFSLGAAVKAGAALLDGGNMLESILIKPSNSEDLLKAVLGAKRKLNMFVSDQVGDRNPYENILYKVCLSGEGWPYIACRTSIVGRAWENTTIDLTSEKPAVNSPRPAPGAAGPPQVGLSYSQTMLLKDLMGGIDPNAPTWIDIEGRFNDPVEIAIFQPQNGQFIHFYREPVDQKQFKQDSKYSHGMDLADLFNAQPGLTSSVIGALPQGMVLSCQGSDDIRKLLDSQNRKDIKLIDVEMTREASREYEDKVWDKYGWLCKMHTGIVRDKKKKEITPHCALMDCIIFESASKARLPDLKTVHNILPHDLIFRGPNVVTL

[5] = qHTS for Inhibitors of the Functional Ribonucleoprotein Complex (vRNP) of Lassa (LASV) Arenavirus: Viability assay - alamar blue signal for LASV Primary Screen (AID 1347083; calls by dose curve; tested in HEK293 reporter line; further: nearly all actives have a fitted effect of over 80% in size)
Potency means the concentration at half of the fitted maximal effect.

Structure (SMILES): CC(C)CC(N(C)C)C1(c2ccc(Cl)cc2)CCC1 (stereo not given)
- Potency [1]: inactive
- Potency [2]: inactive
- Potency [3]: inactive
- Potency [4]: inactive

Structure (SMILES): COC(=O)C1=C(C)NC(C)=C(C(=O)OCCN(C)Cc2ccccc2)C1c1cccc([N+](=O)[O-])c1 (stereo not given)
- Potency [2]: inactive

Structure (SMILES): C=CC(=O)Nc1cc2c(Nc3ccc(F)c(Cl)c3)ncnc2cc1OCCCN1CCOCC1
- Potency [2]: inactive

Structure (SMILES): COc1ccc2c(c1OC)CN1CCc3cc4c(cc3C1C2)OCO4 (stereo not given)
- Potency [1]: inactive
- Potency [2]: inactive
- Potency [5]: inactive
- Potency [3]: inactive
- Potency [4]: inactive

Structure (SMILES): C[C@@H]1[C@@H](C(=O)C[C@H]2O[C@@H]3O[C@]4(C)CC[C@@H]5[C@H](C)CC[C@@H]([C@H]2C)[C@@]35OO4)O[C@@H]2O[C@]3(C)CC[C@H]4[C@H](C)CC[C@@H]1[C@@]24OO3
- Potency [1]: inactive
- Potency [5]: inactive
- Potency [3]: 21.7 µM (active)

Structure (SMILES): CN(C)CCN(C)CCc1ccc(Cl)c(Cl)c1
- Potency [1]: inactive
- Potency [3]: 21.7 µM (active)

Structure (SMILES): CN(C)c1nc(N(C)C)nc(N(C)C)n1
- Potency [2]: inactive

Structure (SMILES): CCN(CC)CCN1C(=O)CN=C(c2ccccc2F)c2cc(Cl)ccc21
- Potency [1]: inactive
- Potency [3]: inactive
- Potency [4]: inactive

Structure (SMILES): Cn1ccc2cc3c(cc21)CCN3C(=O)Nc1cccnc1
- Potency [2]: inactive

Structure (SMILES): COC(=O)C1=C(C)NC(C)=C(C(=O)OC(C)C)C1c1cccc2nonc12 (stereo not given)
- Potency [2]: inactive

Structure (SMILES): CC(C)n1c(/C=C/[C@@H](O)C[C@@H](O)CC(=O)O)c(-c2ccc(F)cc2)c2ccccc21
- Potency [2]: inactive

Structure (SMILES): C=CCN1CC[C@]23c4c5ccc(O)c4O[C@H]2C(=O)CC[C@@]3(O)[C@H]1C5
- Potency [1]: inactive
- Potency [2]: inactive
- Potency [5]: inactive
- Potency [4]: inactive

Structure (SMILES): CCCSc1ccc2nc(NC(=O)OC)[nH]c2c1
- Potency [2]: inactive

Structure (SMILES): CC(C)(N)Cc1ccc(Cl)cc1
- Potency [1]: inactive
- Potency [2]: inactive
- Potency [5]: inactive
- Potency [3]: inactive
- Potency [4]: inactive

Structure (SMILES): CC1=C2C[C@@H]3[C@@H](CC=C4C[C@@H](O)CC[C@@]43C)[C@@H]2CC[C@]12O[C@H]1C[C@H](C)CN[C@H]1[C@H]2C
- Potency [1]: inactive
- Potency [2]: inactive
- Potency [5]: inactive
- Potency [3]: inactive
- Potency [4]: inactive

Structure (SMILES): CC1NCCOC1c1ccccc1 (stereo not given)
- Potency [1]: inactive
- Potency [2]: inactive
- Potency [5]: inactive
- Potency [3]: inactive
- Potency [4]: inactive

Structure (SMILES): COc1cc([C@@H]2c3cc4c(cc3[C@H](O)[C@H]3COC(=O)[C@H]23)OCO4)cc(OC)c1OC
- Potency [2]: inactive

Structure (SMILES): C#CCOC(C(=O)OCCN(C)C)(c1ccccc1)c1ccccc1
- Potency [1]: inactive
- Potency [2]: inactive
- Potency [5]: inactive
- Potency [3]: inactive
- Potency [4]: inactive

Structure (SMILES): CO[C@]12CC[C@@]3(C[C@@H]1[C@](C)(O)C(C)(C)C)[C@@H]1Cc4ccc(O)c5c4[C@@]3(CCN1CC1CC1)[C@H]2O5
- Potency [2]: inactive
- Potency [5]: inactive

Structure (SMILES): N[C@@H]1C[C@H]1c1ccccc1
- Potency [1]: inactive
- Potency [2]: inactive
- Potency [5]: inactive
- Potency [3]: inactive
- Potency [4]: inactive

Structure (SMILES): CCCC1CCCCN1 (stereo not given)
- Potency [1]: inactive
- Potency [2]: inactive
- Potency [5]: inactive
- Potency [3]: inactive
- Potency [4]: inactive

Structure (SMILES): CCC(C)(C)C(=O)O[C@H]1C[C@@H](C)C=C2C=C[C@H](C)[C@H](CC[C@@H]3C[C@@H](O)CC(=O)O3)[C@H]21
- Potency [2]: inactive

Structure (SMILES): Oc1ccccc1-c1ccccc1
- Potency [1]: inactive
- Potency [2]: inactive
- Potency [5]: inactive
- Potency [3]: inactive
- Potency [4]: inactive

Structure (SMILES): CC[N+]1(C)CCCC(OC(=O)C(O)(c2ccccc2)c2ccccc2)C1 (stereo not given)
- Potency [1]: inactive
- Potency [2]: inactive
- Potency [5]: inactive
- Potency [3]: inactive
- Potency [4]: inactive

Structure (SMILES): CC(C)=CC1C(C(=O)OCc2cccc(Oc3ccccc3)c2)C1(C)C (stereo not given)
- Potency [1]: inactive
- Potency [2]: inactive
- Potency [5]: inactive
- Potency [3]: inactive
- Potency [4]: inactive

Structure (SMILES): N[C@@H](Cc1ccc(N(CCCl)CCCl)cc1)C(=O)O
- Potency [1]: 8.33 µM (active)
- Potency [2]: inactive
- Potency [5]: inactive
- Potency [3]: inactive
- Potency [4]: inactive

Structure (SMILES): O=C(NC(O)C(Cl)(Cl)Cl)NC(O)C(Cl)(Cl)Cl (stereo not given)
- Potency [1]: inactive
- Potency [2]: inactive
- Potency [5]: inactive
- Potency [3]: inactive
- Potency [4]: inactive

Structure (SMILES): NP(N)(=O)NC(=O)c1ccc(F)cc1
- Potency [1]: inactive
- Potency [2]: inactive
- Potency [5]: inactive
- Potency [3]: inactive
- Potency [4]: inactive

Structure (SMILES): CC(=O)[C@]1(O)Cc2c(O)c3c(c(O)c2[C@@H](O[C@H]2C[C@H](N)[C@H](O)[C@H](C)O2)C1)C(=O)c1ccccc1C3=O
- Potency [2]: 3.98 µM (active)

Structure (SMILES): N[C@@H](Cc1ccc(Oc2cc(I)c(O)c(I)c2)c(I)c1)C(=O)O
- Potency [1]: inactive
- Potency [2]: inactive
- Potency [5]: inactive
- Potency [3]: inactive
- Potency [4]: inactive

Structure (SMILES): CCN(CC)C(=O)N[C@@H]1C=C2c3cccc4[nH]cc(c34)C[C@@H]2N(C)C1
- Potency [1]: inactive
- Potency [2]: inactive
- Potency [5]: inactive
- Potency [4]: inactive

Structure (SMILES): O=C(O)c1ccc2[nH]cc(CCCCN3CC=C(c4ccccc4)CC3)c2c1
- Potency [1]: inactive
- Potency [2]: inactive
- Potency [5]: inactive
- Potency [3]: inactive
- Potency [4]: inactive

Structure (SMILES): O=C1CC[C@@]2(O)[C@H]3Cc4ccc(O)c5c4[C@@]2(CCN3CC2CC2)[C@H]1O5
- Potency [1]: inactive
- Potency [2]: inactive
- Potency [5]: inactive
- Potency [3]: inactive
- Potency [4]: inactive

Structure (SMILES): CN(C)CCCN1c2ccccc2Sc2ccc(Cl)cc21
- Potency [2]: inactive

Structure (SMILES): COc1c(C)c2c(c(O)c1C/C=C(\C)CCC(=O)OCCN1CCOCC1)C(=O)OC2
- Potency [2]: inactive

Structure (SMILES): CSc1ccc2c(c1)N(CCC1CCCCN1C)c1ccccc1S2 (stereo not given)
- Potency [2]: inactive

Structure (SMILES): CN/C(=C\[N+](=O)[O-])NCCSCc1ccc(CN(C)C)o1
- Potency [2]: inactive
- Potency [5]: inactive
- Potency [3]: inactive
- Potency [4]: inactive

Structure (SMILES): CC(C(=O)O)c1cccc(C(=O)c2ccccc2)c1 (stereo not given)
- Potency [2]: inactive
- Potency [5]: inactive
- Potency [3]: inactive
- Potency [4]: inactive

Structure (SMILES): CC[C@@]1(O)C(=O)OCc2c1cc1n(c2=O)Cc2cc3c(CN(C)C)c(O)ccc3nc2-1
- Potency [2]: 8.63 µM (active)
- Potency [5]: 2.82 µM (active) and 1.09 µM (active)
- Potency [3]: 1.72 µM (active)
- Potency [4]: 2.82 µM (active) and 3.06 µM (active)

Structure (SMILES): CN(N=O)C(=O)N[C@@H]1[C@@H](O)[C@H](O)[C@@H](CO)O[C@@H]1O
- Potency [2]: inactive
- Potency [5]: inactive
- Potency [3]: inactive
- Potency [4]: inactive

Structure (SMILES): CCCCCOC(=O)Nc1nc(=O)n([C@@H]2O[C@H](C)[C@@H](O)[C@H]2O)cc1F
- Potency [2]: inactive
- Potency [5]: inactive
- Potency [3]: inactive
- Potency [4]: inactive

From PubChem BioAssay (NCATS)
